From PubChem BioAssay
Calls of active or inactive are those of the source.

Key:
Albumin (Bos taurus) = Albumin (Bos taurus) (UniProt P02769); experiment: bovine serum albumin binders on microarray, profiling panel, artefact control for SMM control protein annotation, biochemical, small-molecule microarray, Alexa647 label, 635/667 nm fluorescence (AID 1118); conditions: BSA-A647 binding, fluorescence 635 nm, higher = more signal;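 further: score merges 667 nm emission intensity and signal-to-noise per printed compound spot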
[1] = small-molecule microarray binders of probe aXIP, primary screen, biochemical, NeuroSMM set, 635/667 nm fluorescence (AID 1119); conditions: higher = more signal, called active from +8 up or from −8 down;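 further: probe is the protein aXip251-270 applied at 1 µg/mL to compound-printed slides; binding of probe to printed compounds measured as 667 nm fluorescence plus signal to noise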
[2] = small-molecule binders of probe aNOTCH3, primary screen, biochemical, small-molecule microarray, 635/667 nm fluorescence (AID 1120); conditions: higher = more signal;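 further: probe is a biotin-tagged antibody raised against NOTCH3 rather than NOTCH3 protein; score merges spot fluorescence near 667 nm with spot signal to noise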
[3] = small-molecule binders of probe aNOTCH2, primary screen, biochemical, small-molecule microarray, 635/667 nm fluorescence (AID 1121); conditions: higher = more signal;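 further: score merges feature fluorescence read at 667 nm with its signal to noise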
[4] = molecular target: Carbonic anhydrase 2 (Homo sapiens) (UniProt P00918); experiment: CAII small-molecule binders, profiling panel, biochemical, small-molecule microarray, Alexa647-labelled CAII (AID 1122); conditions: CAII-A647 binding fluorescence, higher = more signal
[5] = COS7 lysate on small-molecule microarray, probe aHis, 635 nm (AID 1123); conditions: COS7 cell lysate, fluorescence, higher = more signal;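 further: z-score combines 667nm fluorescence intensity with signal-to-noise per printed compound spot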
[6] = compound binding in COS7 lysate, probe aLAP1, primary screen, cell lysate, small-molecule microarray (AID 1124); conditions: probe aLAP1, fluorescence, higher = more signal;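 further: lysate comes from COS7 cells expressing LAP1 and is applied at 0.3 µg/mL; score merges spot fluorescence near 667 nm with signal-to-noise over triplicate slides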
Sam68 (KHDRBS1) = experiment: Sam68 small-molecule binders, primary screen, biochemical, small-molecule microarray, 635 nm fluorescence (AID 1125); conditions: small-molecule microarray binding, higher = more signal;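 further: score merges 667 nm channel intensity with signal to noise over triplicate slides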
[7] = system: Chordin-like protein 2 (CHRDL2); experiment: CHRDL2 small-molecule binders, primary screen, biochemical, small-molecule microarray, 635 nm fluorescence (AID 1126); conditions: small-molecule microarray binding, fluorescence 635 nm; higher = more signal;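 further: printed compound slides probed with Chrdl2 protein at 4 µg/mL for 1 h at 4 C; score merges 667 nm emission intensity with signal to noise over three replicate slides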
[8] = molecular target: Concanavalin-A (Canavalia ensiformis) (UniProt P02866); experiment: ConA small-molecule binders, primary screen, artefact control for SMM control protein annotation, biochemical, small-molecule microarray, Alexa647 label, 635 nm (AID 1127); conditions: ConA-A647 binding fluorescence, higher = more signal;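 further: z combines 667 nm emission intensity with signal-to-noise across three replicate slides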
[9] = anti-His antibody binders, primary screen, artefact control for SMM control protein annotation, biochemical, small-molecule microarray, 635 nm fluorescence (AID 1128); conditions: anti-His Alexa647 antibody binding, higher = more signal;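 further: score merges feature fluorescence with signal-to-noise for each printed compound spot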
[10] = system: Human papillomavirus type 1a E7 protein (residues 1-88); experiment: HPV1a E7 small-molecule binders, primary screen, biochemical, small-molecule microarray, residues 1-88, 635 nm (AID 1129); conditions: small-molecule microarray binding, fluorescence 635 nm; higher = more signal
[11] = molecular target: Focal adhesion kinase 1 (Homo sapiens) (UniProt Q05397); experiment: small-molecule microarray binders of FAK, primary screen, biochemical, 635/667 nm fluorescence, BSA, DTT (AID 1130); conditions: PTK2 binding, 635 nm fluorescence, higher = more signal;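 further: composite of spot emission at 667 nm and signal to noise over triplicate slides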
[12] = system: Fibrinogen (Alexa647-labelled); experiment: fibrinogen binders on compound microarrays, profiling panel, artefact control for SMM control-protein annotation, biochemical, small-molecule microarray, 635/667 nm fluorescence (AID 1131); conditions: fibrinogen-A647 binding fluorescence, higher = more signal;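 further: z-score merges 667 nm fluorescence with per-spot signal-to-noise over triplicate slides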
[13] = molecular target: Follistatin (Homo sapiens) (UniProt P19883); experiment: follistatin binders on small-molecule microarrays, primary screen, biochemical, small-molecule microarray, 635/667 nm fluorescence (AID 1132); conditions: FST binding, 635 nm fluorescence, higher = more signal
[14] = molecular target: Fibroblast growth factor 2 (Homo sapiens) (UniProt P09038); experiment: FGF2 binders on small-molecule microarrays, primary screen, biochemical, small-molecule microarray, 635/667 nm fluorescence (AID 1133); conditions: small-molecule microarray binding, FGF2, fluorescence 635/667; higher = more signal
[15] = mitochondrial membrane potential change in A549 cells, profiling panel, cell-based, JC-1 fluorescence, basal, 24 h, 100 nL (AID 1138); conditions: higher = more signal;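 further: A549 lung adenocarcinoma cells under basal conditions with no added stimulus; test concentration not given here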
Lefty1 = Lefty1 binders on small-molecule microarrays, primary screen, biochemical, small-molecule microarray, 635/667 nm fluorescence (AID 1139); conditions: small-molecule microarray binding, fluorescence 635/667; higher = more signal
[16] = system: wheat germ agglutinin (Triticum aestivum), Alexa647-labelled; experiment: wheat germ agglutinin binders on compound microarrays, profiling panel, artefact control for SMM control-protein annotation, biochemical, small-molecule microarray, 635/667 nm fluorescence (AID 1140); conditions: WGA-A647 binding, 635 nm fluorescence, higher = more signal;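 further: score merges 667 nm feature emission with signal to noise over triplicate slides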
[17] = molecular target: Luciferin 4-monooxygenase (Photinus pyralis) (UniProt P08659); experiment: firefly luciferase enzyme inhibitors, primary screen, biochemical, luminescence, purified enzyme, 2006 set (AID 1141); conditions: SteadyGlo luminescence, 30 min, higher = more signal, called active from +8 up or from −8 down;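 further: cell-free assay with purified firefly luciferase at 100 ng per well in PBS; test concentration not given here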
Chain of Luciferin 4-monooxygenase (Photinus pyralis) (P08659 whole entry, looked up): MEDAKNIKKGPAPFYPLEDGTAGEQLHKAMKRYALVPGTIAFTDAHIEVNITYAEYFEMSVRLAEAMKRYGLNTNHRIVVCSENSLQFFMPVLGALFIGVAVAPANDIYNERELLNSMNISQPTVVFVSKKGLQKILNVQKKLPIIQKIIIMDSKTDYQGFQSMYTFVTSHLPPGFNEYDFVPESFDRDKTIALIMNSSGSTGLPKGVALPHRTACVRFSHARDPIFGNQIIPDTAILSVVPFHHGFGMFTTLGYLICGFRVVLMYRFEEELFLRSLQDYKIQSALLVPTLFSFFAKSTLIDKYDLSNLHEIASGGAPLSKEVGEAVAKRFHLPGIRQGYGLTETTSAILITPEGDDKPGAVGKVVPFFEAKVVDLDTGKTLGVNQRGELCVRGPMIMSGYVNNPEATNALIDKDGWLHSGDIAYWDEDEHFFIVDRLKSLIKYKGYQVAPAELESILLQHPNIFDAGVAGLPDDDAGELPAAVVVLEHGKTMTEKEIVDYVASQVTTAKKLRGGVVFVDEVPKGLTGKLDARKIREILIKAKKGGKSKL

Chain of Focal adhesion kinase 1 (Homo sapiens) (Q05397 whole entry, looked up): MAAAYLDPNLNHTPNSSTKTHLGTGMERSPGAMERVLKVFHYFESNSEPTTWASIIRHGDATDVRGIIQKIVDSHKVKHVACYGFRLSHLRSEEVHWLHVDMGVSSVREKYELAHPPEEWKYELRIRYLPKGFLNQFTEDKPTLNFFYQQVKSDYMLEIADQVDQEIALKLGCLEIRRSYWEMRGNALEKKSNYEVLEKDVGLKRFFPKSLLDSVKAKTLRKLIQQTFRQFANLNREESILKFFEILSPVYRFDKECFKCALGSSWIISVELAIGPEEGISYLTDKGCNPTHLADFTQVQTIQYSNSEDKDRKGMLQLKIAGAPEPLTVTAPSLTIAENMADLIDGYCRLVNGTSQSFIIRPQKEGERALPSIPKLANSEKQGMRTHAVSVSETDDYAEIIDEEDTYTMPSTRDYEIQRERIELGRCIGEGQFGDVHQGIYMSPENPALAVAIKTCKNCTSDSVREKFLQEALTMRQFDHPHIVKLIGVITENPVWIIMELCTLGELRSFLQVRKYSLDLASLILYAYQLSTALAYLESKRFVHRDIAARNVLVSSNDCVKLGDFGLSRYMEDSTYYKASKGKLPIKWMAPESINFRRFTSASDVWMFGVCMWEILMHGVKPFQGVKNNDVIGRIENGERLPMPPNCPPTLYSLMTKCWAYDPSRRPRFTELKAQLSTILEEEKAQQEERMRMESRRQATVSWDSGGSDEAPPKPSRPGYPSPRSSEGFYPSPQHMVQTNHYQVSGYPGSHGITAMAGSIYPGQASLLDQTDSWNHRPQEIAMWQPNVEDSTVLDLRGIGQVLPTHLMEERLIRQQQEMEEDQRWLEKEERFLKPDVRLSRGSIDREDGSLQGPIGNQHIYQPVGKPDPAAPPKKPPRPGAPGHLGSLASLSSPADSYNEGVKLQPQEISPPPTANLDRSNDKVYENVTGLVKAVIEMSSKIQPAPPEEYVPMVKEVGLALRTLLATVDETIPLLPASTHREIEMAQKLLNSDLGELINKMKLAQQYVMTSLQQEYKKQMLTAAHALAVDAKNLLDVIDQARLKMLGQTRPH
Chain of Follistatin (Homo sapiens) (P19883 whole entry, looked up): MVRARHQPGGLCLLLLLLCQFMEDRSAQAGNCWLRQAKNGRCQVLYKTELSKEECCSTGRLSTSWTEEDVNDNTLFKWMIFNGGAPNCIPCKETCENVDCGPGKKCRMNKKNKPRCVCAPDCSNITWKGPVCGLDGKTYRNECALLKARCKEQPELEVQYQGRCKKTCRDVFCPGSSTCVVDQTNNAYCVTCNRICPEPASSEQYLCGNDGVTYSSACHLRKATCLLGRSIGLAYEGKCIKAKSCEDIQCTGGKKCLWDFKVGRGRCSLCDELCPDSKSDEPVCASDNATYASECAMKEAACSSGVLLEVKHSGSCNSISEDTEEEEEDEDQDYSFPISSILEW
Chain of Fibroblast growth factor 2 (Homo sapiens) (P09038 whole entry, looked up): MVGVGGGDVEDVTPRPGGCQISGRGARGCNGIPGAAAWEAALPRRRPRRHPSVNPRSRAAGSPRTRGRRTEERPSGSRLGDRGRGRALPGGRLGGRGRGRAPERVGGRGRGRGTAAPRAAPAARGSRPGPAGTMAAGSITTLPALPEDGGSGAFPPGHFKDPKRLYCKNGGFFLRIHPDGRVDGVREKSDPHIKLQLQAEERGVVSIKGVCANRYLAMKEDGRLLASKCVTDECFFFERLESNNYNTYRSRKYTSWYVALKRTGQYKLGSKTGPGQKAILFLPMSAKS
Chain of Albumin (Bos taurus) (P02769 whole entry, looked up): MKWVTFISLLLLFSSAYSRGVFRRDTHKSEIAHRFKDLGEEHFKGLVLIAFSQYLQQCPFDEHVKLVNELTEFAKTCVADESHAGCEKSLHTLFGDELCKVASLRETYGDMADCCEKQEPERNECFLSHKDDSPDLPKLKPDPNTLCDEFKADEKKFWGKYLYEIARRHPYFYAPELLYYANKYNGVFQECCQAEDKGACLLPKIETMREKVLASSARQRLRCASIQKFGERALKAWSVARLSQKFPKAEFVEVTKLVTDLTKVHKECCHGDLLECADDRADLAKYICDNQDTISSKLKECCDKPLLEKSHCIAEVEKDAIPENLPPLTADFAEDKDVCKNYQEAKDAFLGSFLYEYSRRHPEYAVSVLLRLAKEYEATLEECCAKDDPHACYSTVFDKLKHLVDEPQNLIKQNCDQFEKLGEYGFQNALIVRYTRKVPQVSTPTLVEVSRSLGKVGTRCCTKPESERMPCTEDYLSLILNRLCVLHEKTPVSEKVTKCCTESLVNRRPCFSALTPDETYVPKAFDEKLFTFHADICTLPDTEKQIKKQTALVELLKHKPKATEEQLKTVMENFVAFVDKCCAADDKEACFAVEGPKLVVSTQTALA
Chain of Concanavalin-A (Canavalia ensiformis) (P02866 whole entry, looked up): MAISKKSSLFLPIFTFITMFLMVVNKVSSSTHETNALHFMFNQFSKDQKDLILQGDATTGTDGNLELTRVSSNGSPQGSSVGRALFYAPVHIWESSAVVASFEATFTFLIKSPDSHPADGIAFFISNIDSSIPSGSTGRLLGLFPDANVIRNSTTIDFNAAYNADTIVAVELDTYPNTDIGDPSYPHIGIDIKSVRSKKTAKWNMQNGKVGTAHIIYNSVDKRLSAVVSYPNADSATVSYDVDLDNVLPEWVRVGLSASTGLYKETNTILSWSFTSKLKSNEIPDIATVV

Structure (SMILES)	composite z-score (Albumin (Bos taurus))	composite Z-score [1]	composite z-score [2]	composite z-score [3]	composite z-score [4]	composite z-score [5]	composite z-score [6]	composite z-score (Sam68 (KHDRBS1))	composite z-score [7]	composite z-score [8]	composite z-score [9]	composite z-score [10]	composite z-score [11]	composite z-score [12]	composite z-score [13]	composite z-score [14]	z-score [15]	composite z-score (Lefty1)	composite z-score [16]	z-score [17]
COCCOC(=O)N1C(=O)[C@@]2(c3cc(C#Cc4ccc(OC)cc4)ccc31)[C@H](c1ccccc1OCCO)N1[C@H](c3ccccc3)[C@H](c3ccccc3)OC(=O)[C@H]1[C@@H]2C(=O)NC[C@H](O)c1ccccc1	-0.0206	-0.112 (inactive)	0.156	-0.115	0.528	1.6	0.618	1.29	0.711	0.999	0.992	1.24	0.824	0.782	1.33	1.6	-0.922	1.16	0.889	0.385 (inactive)
C=CCOC(=O)[C@H]1[C@@H]2C(=O)O[C@@H](c3ccccc3)[C@@H](c3ccccc3)N2[C@@H](c2ccc(OCCOC(=O)[C@@H]3C[C@@H]4C(=O)N[C@@H](CCCCNC(C)=O)C(=O)N4[C@@H]3c3ccc(O)cc3)cc2)[C@]12C(=O)Nc1ccccc12	-0.729	0.282 (inactive)	0.173	-0.0291	0.638	1.94	0.21	1.3	1	1.2	3.17	1.22	1.14	0.76	1.25	1.49	-1.55	1.23	0.8	-0.907 (inactive)
CN(C)C(=O)[C@]1(Cc2ccccc2N=[N+]=[N-])N=C(c2ccc(OCCCO)cc2)O[C@@H]1c1ccccc1N=[N+]=[N-]	0.872	-1.05 (inactive)	0.201	0.134	0.556	2.85	0.274	1.29	-0.206	1.14	2.42	1.18	0.646	1.01	1.27	1.26	1.1	0.513	1.21	-3.94 (inactive)
CC(C)C[C@@H]1NC(=O)[C@@H]2C[C@H](C(=O)NCc3ccc(F)cc3)[C@H](c3cccc(OCCO)c3)N2C1=O	-0.972	0.532 (inactive)	-0.229	-0.166	0.549	0.558	1.19	0.72	0.915	0.902	2.05	0.135	0.379	-0.373	1.47	1.46	1.87	0.616	-0.129	-0.976 (inactive)
CC(C)=CCCC(C)=CC(O)C1C=CC2C(=O)N(C)C(=O)C2N1Nc1ccccc1 (stereo not given)	0.919	-0.305 (inactive)	0.286	-0.011	0.435	2.66	0.309	1.3	1.28	1.18	1.17	1.21	0.832	1.03	1.38	0.709	0.797	1.08	1.22	0.15 (inactive)
COC(=O)C(CC#Cc1ccc2c(c1)[C@]1(C(=O)N2)[C@H](C(=O)Nc2nc3ccccc3s2)[C@H]2C(=O)O[C@H](c3ccccc3)[C@H](c3ccccc3)N2[C@@H]1c1ccccc1OCCO)C(=O)OC	0.987	-0.323 (inactive)	0.116	-0.0859	0.663	1.69	0.636	1.3	-0.154	1.14	1.41	1.24	1.04	0.964	0.931	0.452	-2.25	0.625	1.29	-0.293 (inactive)
CC(=O)NCCCC[C@@H]1NC(=O)[C@@H]2C[C@H](C(=O)NCCCCCNC(=O)CS)[C@H](c3cccc(OCCO)c3)N2C1=O	-0.0839	0.648 (inactive)	-0.205	-0.159	-0.0086	-0.0704	-0.0909	0.254	1.05	0.241	2	-0.516	-0.612	-1.07	1.32	0.94	-0.763	1.1	0.0847	-0.125 (inactive)
COCCOC(=O)N1C(=O)[C@@]2(c3cc(C#Cc4ccc(OC)cc4)ccc31)[C@H](c1ccc(OCCO)cc1)N1[C@H](c3ccccc3)[C@H](c3ccccc3)OC(=O)[C@H]1[C@@H]2C(=O)N1CCN(c2ncccn2)CC1	-0.701	-0.799 (inactive)	-0.0311	-0.102	0.357	0.977	0.182	1.33	0.575	1.11	0.343	1.15	0.424	-0.51	1.21	1.43	-0.918	1.28	-0.0073	-0.618 (inactive)
